According to PubChem BioAssay:
Calls of active or inactive are those of the source.

Columns and labels:
[1] = optical density shifts of acrAB sulA E. coli – strain DRC41, OD650, 48 h, E. coli filamentation inducer project, primary screen (AID 1152); settings: higher = more signal, called active from +8 up or from −8 down;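 note: E. coli MC1000 strain DRC41 lacking acrAB efflux pump and sulA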
[2] = probe aLefty1 binding on compound microarray – biochemical, small-molecule microarray, 635/667 nm fluorescence, primary screen (AID 1153); settings: higher = more signal;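 note: score merges spot fluorescence with signal-to-noise ratio from the scanned slide images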
[3] = plasmodial surface anion channel blockers, osmotic lysis – cell-based, P. falciparum Indochina, OD700, 1 h, primary screen (AID 1154); settings: P. falciparum Indochina infected RBC osmotic lysis, higher = more signal, called active from +8 up or from −8 down
[4] = plasmodial surface anion channel blockers, osmotic lysis – cell-based, P. falciparum Indochina, OD700, 2 h, primary screen (AID 1155);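 note: lysis reports solute entry through the parasite surface anion channel PSAC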; settings: P. falciparum Indochina infected erythrocytes, higher = more signal, called active from +8 up or from −8 down
[5] = changes in parasitized red cell lysis, either direction – P. falciparum Indochina, OD700, 3 h, PSAC antagonist project, primary screen (AID 1156); settings: P. falciparum-infected erythrocytes, osmotic lysis, higher = more signal, called active from +8 up or from −8 down
[6] = plasmodial surface anion channel blockers, osmotic lysis – cell-based, P. falciparum Indochina, OD700, 18 h, primary screen (AID 1157); settings: P. falciparum Indochina infected erythrocytes, osmotic lysis OD700, 18 h; higher = more signal, called active from +8 up or from −8 down
[7] = S6 kinase pathway phospho-S6 level changes – cell-based, A549, cytoblot, luminescence, serum-stimulated, primary screen (AID 1158); settings: 5 h, higher = more signal;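 note: serum-stimulated A549 lung adenocarcinoma cells; signal is phosphorylated S6 detected by cytoblot immunostaining with HRP secondary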
[8] = biological target: NADPH oxidase 2 (Homo sapiens) (UniProt P04839); assay: compounds shifting NOX2 Amplex Red fluorescence – cell-based, HEK293-NOX2, PMA-stimulated, NOX inhibitor project, primary screen (AID 1159); settings: 45 min, higher = more signal, called active from +8 up or from −8 down; note: test concentration not given here
Sequence of NADPH oxidase 2 (Homo sapiens) (P04839 whole entry, looked up): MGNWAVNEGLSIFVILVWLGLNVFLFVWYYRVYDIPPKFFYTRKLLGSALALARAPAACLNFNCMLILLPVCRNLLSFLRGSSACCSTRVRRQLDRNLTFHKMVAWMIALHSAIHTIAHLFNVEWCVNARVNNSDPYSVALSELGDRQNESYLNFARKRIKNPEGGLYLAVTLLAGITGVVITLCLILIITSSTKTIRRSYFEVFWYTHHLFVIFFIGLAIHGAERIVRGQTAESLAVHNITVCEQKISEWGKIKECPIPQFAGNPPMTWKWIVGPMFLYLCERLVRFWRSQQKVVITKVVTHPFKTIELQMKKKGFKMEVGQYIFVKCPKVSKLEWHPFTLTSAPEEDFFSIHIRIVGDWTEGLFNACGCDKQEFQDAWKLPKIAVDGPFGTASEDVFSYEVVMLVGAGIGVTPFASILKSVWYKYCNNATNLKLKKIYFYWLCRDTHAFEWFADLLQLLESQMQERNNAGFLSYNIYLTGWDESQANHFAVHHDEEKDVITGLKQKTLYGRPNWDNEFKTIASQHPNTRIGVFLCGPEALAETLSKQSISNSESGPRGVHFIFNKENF

[9] = biological target: NADPH oxidase 4 (Homo sapiens) (UniProt Q9NPH5); assay: compounds shifting NOX4 Amplex Red fluorescence – cell-based, HEK293-NOX4, tetracycline-induced, NOX inhibitor project, primary screen (AID 1160); settings: HEK293-NOX4, Amplex Red H2O2 fluorescence, 45 min; higher = more signal, called active from +8 up or from −8 down
Sequence of NADPH oxidase 4 (Homo sapiens) (Q9NPH5 whole entry, looked up): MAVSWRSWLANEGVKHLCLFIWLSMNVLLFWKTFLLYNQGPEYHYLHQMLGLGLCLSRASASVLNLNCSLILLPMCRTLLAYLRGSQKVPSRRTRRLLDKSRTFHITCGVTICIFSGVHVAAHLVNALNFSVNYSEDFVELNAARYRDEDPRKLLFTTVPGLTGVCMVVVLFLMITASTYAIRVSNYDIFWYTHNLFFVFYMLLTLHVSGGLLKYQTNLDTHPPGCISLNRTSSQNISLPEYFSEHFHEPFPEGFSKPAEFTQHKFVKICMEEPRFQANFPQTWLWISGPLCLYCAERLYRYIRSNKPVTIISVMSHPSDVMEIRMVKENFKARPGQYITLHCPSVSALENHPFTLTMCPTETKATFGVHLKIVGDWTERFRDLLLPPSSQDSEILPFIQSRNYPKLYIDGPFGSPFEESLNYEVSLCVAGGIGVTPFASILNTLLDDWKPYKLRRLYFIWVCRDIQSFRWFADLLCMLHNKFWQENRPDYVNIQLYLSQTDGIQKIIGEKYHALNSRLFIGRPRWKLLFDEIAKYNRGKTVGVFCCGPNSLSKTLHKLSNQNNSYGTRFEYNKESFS

[10] = biological target: NADPH oxidase 5 (Homo sapiens) (UniProt Q96PH1); assay: compounds shifting NOX5 Amplex Red fluorescence – cell-based, HEK293-NOX5, NOX inhibitor project, primary screen (AID 1161); settings: HEK293-NOX5, ionomycin, 45 min, higher = more signal
Sequence of NADPH oxidase 5 (Homo sapiens) (Q96PH1 whole entry, looked up): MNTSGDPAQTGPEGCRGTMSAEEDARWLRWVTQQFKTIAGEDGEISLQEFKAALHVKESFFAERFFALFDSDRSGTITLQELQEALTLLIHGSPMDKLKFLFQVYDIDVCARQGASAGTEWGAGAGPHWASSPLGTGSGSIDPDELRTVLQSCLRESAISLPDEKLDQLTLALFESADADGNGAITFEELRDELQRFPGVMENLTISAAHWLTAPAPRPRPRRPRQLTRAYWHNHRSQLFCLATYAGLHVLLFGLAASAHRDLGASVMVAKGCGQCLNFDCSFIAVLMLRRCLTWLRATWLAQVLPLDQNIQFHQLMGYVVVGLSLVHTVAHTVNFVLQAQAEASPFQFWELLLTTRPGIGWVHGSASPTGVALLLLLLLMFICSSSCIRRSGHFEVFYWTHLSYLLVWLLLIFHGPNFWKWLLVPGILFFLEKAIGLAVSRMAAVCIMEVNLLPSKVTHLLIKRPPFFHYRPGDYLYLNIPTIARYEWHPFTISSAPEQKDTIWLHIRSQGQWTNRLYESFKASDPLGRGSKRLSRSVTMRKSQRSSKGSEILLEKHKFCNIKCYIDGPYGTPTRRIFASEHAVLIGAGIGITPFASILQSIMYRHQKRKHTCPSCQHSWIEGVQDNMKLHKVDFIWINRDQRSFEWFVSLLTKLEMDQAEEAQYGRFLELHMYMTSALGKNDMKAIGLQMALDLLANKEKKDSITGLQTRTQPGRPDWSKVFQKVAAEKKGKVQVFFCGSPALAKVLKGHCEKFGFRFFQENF

Row | Compound | z-score [1] | composite z-score [2] | z-score [3] | z-score [4] | z-score [5] | z-score [6] | z-score [7] | z-score [8] | z-score [9] | z-score [10]
1 | CCOC(=O)[C@H]1C/C=C/C[C@H](C(=O)OCC)C(=O)O[C@H]2[C@@H](OC)O[C@H](CO)[C@@H](OC(=O)Nc3ccc4c(c3)OCO4)[C@@H]2OC1=O | 1.2 (inactive) | -0.0727 | 4.49 (inactive) | 1.81 (inactive) | -0.564 (inactive) | 1.73 (inactive) | 0.483 | -1.09 (inactive) | -0.854 (inactive) | -0.02
2 | COc1c(C)cc(-c2cc3c(c(-c4ccc(Oc5ccccc5)cc4)n2)[Si](C(C)C)(C(C)C)OC3)cc1C | -1.42 (inactive) | 0.13 | 0.219 (inactive) | 0.603 (inactive) | 0.392 (inactive) | 0.63 (inactive) | -0.817 | -0.445 (inactive) | 0.722 (inactive) | -0.958
3 | COC(=O)c1c(CC[C@@H](CO)NC(=O)N[C@@H](Cc2ccccc2)Cn2cc(C3(O)CCCCC3)nn2)oc(C(C)=O)c1C(=O)OC | 1.27 (inactive) | 0.101 | 2.27 (inactive) | 0.566 (inactive) | 0.999 (inactive) | 0.312 (inactive) | 1.93 | -5.26 (inactive) | -2.18 (inactive) | -4.82
4 | CCOC(=O)C[C@H]1[C@H](OC(=O)Cc2ccc3c(c2)OCO3)[C@@H](NC(=O)c2ccc(-c3ccccc3)cc2)c2cc(OCCCO)ccc2N1C(=O)c1ccccc1 | 2.36 (inactive) | -0.122 | 8.3 (active) | 1.63 (inactive) | -0.825 (inactive) | 0.505 (inactive) | -0.0321 | -0.588 (inactive) | 0.674 (inactive) | 1.8
5 | COc1cc2c(cc1O)C(C)N(Cc1cccc(OC(F)(F)F)c1)CC2 (stereo not given) | 0.126 (inactive) | -0.0015 | 2.96 (inactive) | 0.328 (inactive) | 2.09 (inactive) | 0.573 (inactive) | -0.0952 | -3.51 (inactive) | -2.46 (inactive) | -3.03
6 | O=C/C=C/c1ccc(Cl)cc1 | 0.73 (inactive) | -0.0885 | -0.406 (inactive) | -2.04 (inactive) | -0.316 (inactive) | -2.54 (inactive) | 0.617 | -0.506 (inactive) | -0.869 (inactive) | 1.44
7 | COCCOC(=O)N1C(=O)[C@@]2(c3cc(C#CCNC(N)=O)ccc31)[C@H](c1ccc(OCCO)cc1)N1[C@H](c3ccccc3)[C@H](c3ccccc3)OC(=O)[C@H]1[C@@H]2C(=O)N1CCc2cc(OC)c(OC)cc2C1 | 0.506 (inactive) | 0.308 | 3.71 (inactive) | 1.89 (inactive) | 0.523 (inactive) | 1.15 (inactive) | 0.307 | 1.89 (inactive) | 1.09 (inactive) | 0.284
8 | CCCC[C@@H]1C[C@H]1[C@@H](NC(=O)c1ccc(-c2ccccc2)cc1)c1ccc(-c2ccccc2)cc1 | -2.4 (inactive) | 0.0341 | 2.15 (inactive) | 0.275 (inactive) | 1.68 (inactive) | 0.446 (inactive) | -0.456 | -1.32 (inactive) | -2 (inactive) | -0.619
9 | CCOC(=O)[C@H]1C[C@H]2O[C@@]23C[C@H]1C(=O)N1CCCC1[C@@H]3O[Si](C)(C)C(C)(C)C (stereo not given in full) | -0.954 (inactive) | -0.0573 | 1.35 (inactive) | 0.23 (inactive) | 0.183 (inactive) | 0.158 (inactive) | -0.67 | 1.05 (inactive) | 0.302 (inactive) | -1.7
10 | O=C1O[C@@H](c2ccccc2)[C@@H](c2ccccc2)N2[C@@H](c3ccc(OCCO)cc3)[C@]3(C(=O)Nc4ccccc43)[C@@H](C(=O)Nc3nc4ccccc4s3)[C@H]12 | 0.515 (inactive) | 0.919 | 5.55 (inactive) | 2.55 (inactive) | 1.37 (inactive) | 2.01 (inactive) | 0.298 | 1.68 (inactive) | 1.24 (inactive) | 1.63
11 | CC(C)c1ccc(NN2C(C(O)c3cccc(O)c3)C=CC3C(=O)N(c4ccccc4)C(=O)C32)cc1 (stereo not given) | -0.833 (inactive) | 0.0523 | 8.05 (active) | 1.14 (inactive) | 1.5 (inactive) | 1.64 (inactive) | -0.83 | -2.01 (inactive) | -5.51 (inactive) | -4.13
12 | COc1ccccc1CN1C(=O)c2ccccc2[C@@H](C(=O)NCCN2CCOCC2)[C@@H]1c1ccc(CO)cc1 | -0.0157 (inactive) | -0.211 | 2.67 (inactive) | 0.0298 (inactive) | 1.56 (inactive) | 0.695 (inactive) | 0.513 | 1.26 (inactive) | -0.65 (inactive) | -2.47
13 | O=C(O)[C@@]1(Cc2ccccc2)N=C(c2ccc(OCCCO)cc2)O[C@H]1c1ccccc1 | 0.922 (inactive) | -0.251 | 3.67 (inactive) | 0.132 (inactive) | -0.466 (inactive) | 0.445 (inactive) | -0.134 | 0.18 (inactive) | 0.864 (inactive) | 1.33
14 | C=CCC(OC(C)=O)[C@@H]1[C@@H](N(Cc2cccc3ccccc23)C(=O)c2ccc(C)cc2)c2cc(OCCCO)ccc2N1C(=O)Cc1ccc(OC)cc1 (stereo not given in full) | 2.7 (inactive) | -0.0482 | 0.786 (inactive) | -0.438 (inactive) | -0.632 (inactive) | -0.669 (inactive) | 1.95 | -0.993 (inactive) | 0.727 (inactive) | 0.687
15 | Cc1ccc(S[C@]2(C(=O)NCc3ccccc3)CC(=O)N(Cc3ccccc3)[C@@H]2c2ccc(CO)cc2)cc1 | -1.24 (inactive) | -0.188 | 1.27 (inactive) | 0.115 (inactive) | -0.376 (inactive) | -0.234 (inactive) | 0.0768 | -1.51 (inactive) | 0.494 (inactive) | -0.189
16 | CC1=C2[C@@H](CCc3ccccc3)OB(O)C[C@@H]2n2c(=O)n(-c3ccccc3)c(=O)n2C1 | -0.616 (inactive) | -0.347 | 1.57 (inactive) | 0.323 (inactive) | -0.318 (inactive) | -0.31 (inactive) | 0.417 | -0.416 (inactive) | -1.61 (inactive) | -0.939
17 | CCCNC(=O)[C@@]1(c2ccc([N+](=O)[O-])cc2)CC(=O)N(CC23CC4CC(CC(C4)C2)C3)[C@@H]1c1ccc(CO)cc1 | -0.0948 (inactive) | -0.409 | 5.64 (inactive) | 0.903 (inactive) | 2.2 (inactive) | 0.625 (inactive) | -0.154 | 0.328 (inactive) | -1.85 (inactive) | -0.569
18 | CCOC(=O)C1=CCC(C(C)(C)C)N(S(=O)(=O)c2ccc(C)cc2)C1 (stereo not given) | -1.32 (inactive) | 0.0494 | 1.53 (inactive) | 0.768 (inactive) | 0.281 (inactive) | 0.289 (inactive) | -0.693 | -0.124 (inactive) | -1.21 (inactive) | 0.194
19 | O=C1OCCC=C[C@H]2OC34C=CCN(Cc5ccccc5)C(=O)[C@H]3N(CCCO)C(=O)[C@@H]4C12 (stereo not given in full) | 2.94 (inactive) | -0.101 | 0.64 (inactive) | -0.306 (inactive) | 0.739 (inactive) | -0.996 (inactive) | 0.84 | -1.96 (inactive) | -2.93 (inactive) | -3.28
20 | COc1ccc(NN2C(C(O)c3ccc(OC)c(OCc4ccccc4)c3)C=CC3C(=O)N(C4CCCCC4)C(=O)C32)cc1 (stereo not given) | 0.678 (inactive) | 0.32 | 4.41 (inactive) | 1.38 (inactive) | 0.31 (inactive) | 1 (inactive) | 0.0173 | -0.195 (inactive) | -1.96 (inactive) | -0.604
21 | C=CC[C@@]1(C(=O)NCC(O)CO)N=C(c2ccc(OCCCO)cc2)O[C@@H]1c1ccccc1N=[N+]=[N-] (stereo not given in full) | 1 (inactive) | 0.18 | 34.8 (active) | 27.8 (active) | 3.23 (inactive) | 6.75 (inactive) | 1.58 | -2.45 (inactive) | 0.918 (inactive) | -2.74
22 | C=CCC(OC(C)=O)[C@@H]1[C@@H](N(Cc2ccc(-c3ccccc3)cc2)C(=O)Cc2ccc(F)cc2)c2cc(OCCCO)ccc2N1C(=O)c1ccc2ccccc2n1 (stereo not given in full) | 1.51 (inactive) | 0.22 | 0.879 (inactive) | 1.19 (inactive) | -0.385 (inactive) | 0.505 (inactive) | 0.374 | -0.632 (inactive) | 0.631 (inactive) | 1.95
